Source: PubChem BioAssay (NCATS)
“And” between values parts separate entries of the source, which are not always exact repeats. Identical values can stand only once. Records with an inconclusive call do not appear. Entries that show only a call come without a potency. Unmarked numbers belong to inactive results. The source made the active and inactive calls. Unless noted, calls follow the shape of the dose curve; as a rule, active = well fitted curve in the direction sought with a large enough effect; inconclusive = small, poorly fitted or top-dose-only effect, or another doubt; inactive = no such curve, though single readings can be large; an effect the other way counts as inactive or inconclusive.

Columns and labels:
[1] = Primary qHTS for small molecule stabilizers of the endoplasmic reticulum resident proteome: Secreted ER Calcium Modulated Protein (SERCaMP) assay (AID 1508630)
Outline: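 GLuc-SERCaMP-expressing SH-SY5Y cells, pretreated 16 h with compound, are challenged with thapsigargin to empty ER calcium stores; after 4 h, coelenterazine is added directly to the medium and luminescence is imaged.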

[2] = molecular target: Cytochrome P450 2D6 (Homo sapiens) (UniProt P10635); experiment: Cytochrome P450 family 2 subfamily D member 6 (CYP2D6) small molecule antagonists: luciferase biochemical (cell-free) qHTS assay (AID 1645840; active = well fitted curve in the direction sought with a large enough effect in the repeat runs; an effect the other way counts as inactive or inconclusive; also: nearly all actives have a fitted effect of over 55% in size; also: potency is read from the fitted curve at half-maximal effect; as to activity change, negative = inhibition: series mostly up to about 57 µM)
Outline: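 P450-Glo luminescent screen: recombinant CYP2D6 enzyme–proluciferin substrate mix preincubated with compound 10 min at room temperature, then NADPH regeneration added for 1 h at room temperature. Detection reagent added for 20 min; luciferin light read as relative luminescence units.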

[3] = A High-Content qHTS Against Drug Library for the Identification of Small Molecules that Inhibit DYT1 Early Onset Primary Dystonia-Associated Cell Pathology (AID 1645839; calls by dose curve; also: series mostly up to about 46 µM)
Outline: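 Flp-In T-REx 293 cells with tetracycline-inducible EGFP-delE hTOR1A (WT EGFP-hTOR1A as reference), 800 cells/well; compound added with tetracycline, 48 h at 37 C. Fixed, permeabilized cells imaged; %pathology (punctate TorsinA) primary, cell count counterscreen.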

[4] = molecular target: Cytochrome P450 2C9 (Homo sapiens) (UniProt P11712); experiment: Cytochrome P450 family 2 subfamily C member 9 (CYP2C9) small molecule antagonists: luciferase biochemical (cell-free) qHTS assay (AID 1645842; active = well fitted curve in the direction sought with a large enough effect in the repeat runs; an effect the other way counts as inactive or inconclusive; also: nearly all actives have a fitted effect of over 55% in size; also: potency is read from the fitted curve at half-maximal effect; as to activity change, negative = inhibition: series mostly up to about 57 µM)
Outline: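 Luminescence, after 20 min with luciferin detection reagent, reflected CYP2C9 turnover during a 1 h NADPH-driven reaction at 37C. Enzyme-substrate mix contained 0.4% bovine serum albumin and was preincubated with compound 10 min at room temperature.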

[5] = Primary qHTS for inhibitors of nuclear receptor binding SET domain protein 2 (NSD2) in an isogenic RCH-ACV NSD2 p.E1099K mutant (9B) (AID 1645876); also: nearly all actives have a fitted effect of over 70% in size; also: potency is read from the fitted curve at half-maximal effect
[6] = Primary qHTS for inhibitors of nuclear receptor binding SET domain protein 2 (NSD2) in an RCH-ACV wild type WT cells (2C) (AID 1645877); also: nearly all actives have a fitted effect of over 70% in size; also: potency is read from the fitted curve at half-maximal effect
[7] = molecular target: N-terminal Xaa-Pro-Lys N-methyltransferase 1 (Homo sapiens) (UniProt Q9BV86); experiment: Confirmatory qHTS for Inhibitors of N-terminal methyltransferase 1 (NTMT1): MTaseGlo Assay (AID 1645874);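 also: luminescence from SAH made as NTMT1 methylates SPKRIA peptide using SAM; series mostly up to about 100 µM; nearly all actives have a fitted effect of over 65% in size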
Outline: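 Preincubation of NTMT1 (125 nM) plus SAM (100 uM) with test compounds lasted 15 min; methylation of 1 uM SPKRIA then proceeded 30 min in the dark at room temperature. Luciferase signal reported SAH produced.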

Papain (Carica papaya) = Papain (Carica papaya) (UniProt P00784); experiment: Primary qHTS assay for inhibitors of the protease papain (AID 1645873);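 also: papain turnover of Z-FR-AMC read as the AMC fluorescence gain over 10 min; series mostly up to about 50 µM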
[8] = molecular target: Rap guanine nucleotide exchange factor 3 (Homo sapiens) (UniProt O95398); experiment: Confirmatory qHTS for antagonist of cAMP-regulated guanine nucleotide exchange factor 3 (EPAC1) (AID 1645880); also: nearly all actives have a fitted effect of over 55% in size
Outline: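 Nucleotide exchange uses 100 nM EPAC1, 250 nM RAP1B-BODIPY-GDP and 50 uM GDP, with compounds in a concentration-titration series. After 5 min at room temperature, fluorescence (480 nm ex/540 nm em) is read every 5 min for 30 min. Data are normalized to control ATA and DMSO.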

[9] = molecular target: Rap guanine nucleotide exchange factor 3 (Homo sapiens) (UniProt O95398); experiment: Confirmatory qHTS for agonist of cAMP-regulated guanine nucleotide exchange factor 3 (EPAC1) (AID 1645881);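 also: EPAC1 catalysed release of BODIPY-GDP from Rap1B seen as fluorescence loss; nearly all actives have a fitted effect of over 75% in size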
[10] = molecular target: Rap guanine nucleotide exchange factor 4 (Homo sapiens) (UniProt Q8WZA2); experiment: Confirmatory qHTS for agonist of cAMP-regulated guanine nucleotide exchange factor 4 (EPAC2) (AID 1645884);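 also: nucleotide exchange releases bodipy-GDP from Rap1 and this lowers its fluorescence; nearly all actives have a fitted effect of over 65% in size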
[11] = molecular target: Rap guanine nucleotide exchange factor 3 (Homo sapiens) (UniProt O95398); experiment: Counterscreen qHTS for antagonist of cAMP-regulated guanine nucleotide exchange factor 3 (EPAC1) (AID 1645888);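 also: fluorescence loss as bound BODIPY-GDP is released from Rap1B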
Outline: (§1)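 Rap1B–BODIPY-GDP (250 nM) with 50 uM GDP; compounds pin-transferred to 9.74 nM–152 uM final (activator) or from 7.32 nM upwards (inhibitor). Fluorescence Ex/Em 480/540 nm read at 5 and 30 min, then after adding cAMP or buffer, at room temperature.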

[12] = molecular target: Rap guanine nucleotide exchange factor 3 (Homo sapiens) (UniProt O95398); experiment: Counterscreen qHTS for agonist of cAMP-regulated guanine nucleotide exchange factor 3 (EPAC1) (AID 1645889); also: nearly all actives have a fitted effect of over 40% in size
Outline: as §1

[13] = NCATS anti-infectives library activity on HEK293 viability as a counter-qHTS vs the C. elegans viability qHTS (AID 1745854);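 also: HEK293 cells exposed to compounds for 24 hr before the viability read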
Outline: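 HEK293 cells (1,500/well) exposed 24 hr at 37C to 1:5 titrations, up to 41.7 uM final; counter-screen to a C. elegans viability qHTS. Viability by CellTiter-Glo luminescence after 10 min at room temperature; digitonin as control.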

[14] = Viability counterscreen for antagonist of constitutive androstane receptor (CAR) against the NCATS DSHEA and TCM libraries (AID 1794837);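 also: compound exposure lasted 24 h before viability reading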
Outline: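 HepG2-CYP2B6-hCAR cells, 2,500/well, were exposed 24 hr at 37C to substances together with 48 uM CITCO (final). Viability was read as CellTiter-Fluor fluorescence (Ex/Em 405/540 nm) after 1 hr.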

[15] = Viability counterscreen for agonist of constitutive androstane receptor (CAR) against the NCATS DSHEA and TCM libraries (AID 1794838);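 also: HepG2 cells with CYP2B6 reporter and hCAR plus 0.75 µM PK11195 antagonist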
Outline: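 HepG2-CYP2B6-hCAR cells (2,500/well) treated 24 h at 37C with compounds plus 0.75 uM PK11195; viability read by CellTiter-Fluor fluorescence, Ex/Em 405/540 nm.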

[16] = molecular target: Nuclear receptor subfamily 1 group I member 3 (Homo sapiens) (UniProt Q14994); experiment: Primary qHTS for agonist of constitutive androstane receptor (CAR) against the NCATS DSHEA and TCM libraries (AID 1794839); also: potency is read from the fitted curve at half-maximal effect
Outline: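 HepG2-CYP2B6-hCAR cells, 2,500/well, attached 5 h, then dosed with 0.75 µM PK11195 (final) for 24 h at 37 °C. Luciferase luminescence read (ONE-Glo); CellTiter-Fluor viability (Ex/Em 405/540 nm) in same wells; CITCO positive control.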

Cytochrome P450 2C9 (Homo sapiens), sequence (P11712 whole entry, looked up): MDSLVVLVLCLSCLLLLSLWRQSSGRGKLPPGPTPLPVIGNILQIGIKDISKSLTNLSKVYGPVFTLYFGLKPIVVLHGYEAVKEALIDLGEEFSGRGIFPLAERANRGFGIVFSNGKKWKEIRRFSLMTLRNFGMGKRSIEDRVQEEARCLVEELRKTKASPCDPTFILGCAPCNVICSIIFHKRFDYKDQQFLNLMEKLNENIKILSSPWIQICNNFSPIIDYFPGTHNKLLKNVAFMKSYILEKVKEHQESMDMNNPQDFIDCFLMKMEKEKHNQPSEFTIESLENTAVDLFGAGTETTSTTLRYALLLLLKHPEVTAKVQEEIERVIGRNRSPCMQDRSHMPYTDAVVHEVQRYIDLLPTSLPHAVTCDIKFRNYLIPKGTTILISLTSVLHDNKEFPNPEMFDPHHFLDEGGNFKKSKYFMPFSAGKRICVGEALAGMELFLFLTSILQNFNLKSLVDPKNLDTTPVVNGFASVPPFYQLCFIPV
Cytochrome P450 2D6 (Homo sapiens), sequence (P10635 whole entry, looked up): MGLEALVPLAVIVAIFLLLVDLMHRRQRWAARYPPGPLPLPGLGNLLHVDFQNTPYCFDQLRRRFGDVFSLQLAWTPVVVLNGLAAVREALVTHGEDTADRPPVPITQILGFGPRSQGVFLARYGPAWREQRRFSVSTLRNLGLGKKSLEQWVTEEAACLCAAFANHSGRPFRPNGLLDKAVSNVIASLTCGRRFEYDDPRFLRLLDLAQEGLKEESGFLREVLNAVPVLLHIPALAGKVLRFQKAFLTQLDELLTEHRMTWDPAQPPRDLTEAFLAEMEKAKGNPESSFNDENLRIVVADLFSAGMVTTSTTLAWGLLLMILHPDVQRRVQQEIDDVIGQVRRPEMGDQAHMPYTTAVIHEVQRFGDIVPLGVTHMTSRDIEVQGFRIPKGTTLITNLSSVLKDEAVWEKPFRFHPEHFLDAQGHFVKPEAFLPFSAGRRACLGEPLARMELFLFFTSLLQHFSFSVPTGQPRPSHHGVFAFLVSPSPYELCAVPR
Rap guanine nucleotide exchange factor 3 (Homo sapiens), sequence (O95398 whole entry, looked up): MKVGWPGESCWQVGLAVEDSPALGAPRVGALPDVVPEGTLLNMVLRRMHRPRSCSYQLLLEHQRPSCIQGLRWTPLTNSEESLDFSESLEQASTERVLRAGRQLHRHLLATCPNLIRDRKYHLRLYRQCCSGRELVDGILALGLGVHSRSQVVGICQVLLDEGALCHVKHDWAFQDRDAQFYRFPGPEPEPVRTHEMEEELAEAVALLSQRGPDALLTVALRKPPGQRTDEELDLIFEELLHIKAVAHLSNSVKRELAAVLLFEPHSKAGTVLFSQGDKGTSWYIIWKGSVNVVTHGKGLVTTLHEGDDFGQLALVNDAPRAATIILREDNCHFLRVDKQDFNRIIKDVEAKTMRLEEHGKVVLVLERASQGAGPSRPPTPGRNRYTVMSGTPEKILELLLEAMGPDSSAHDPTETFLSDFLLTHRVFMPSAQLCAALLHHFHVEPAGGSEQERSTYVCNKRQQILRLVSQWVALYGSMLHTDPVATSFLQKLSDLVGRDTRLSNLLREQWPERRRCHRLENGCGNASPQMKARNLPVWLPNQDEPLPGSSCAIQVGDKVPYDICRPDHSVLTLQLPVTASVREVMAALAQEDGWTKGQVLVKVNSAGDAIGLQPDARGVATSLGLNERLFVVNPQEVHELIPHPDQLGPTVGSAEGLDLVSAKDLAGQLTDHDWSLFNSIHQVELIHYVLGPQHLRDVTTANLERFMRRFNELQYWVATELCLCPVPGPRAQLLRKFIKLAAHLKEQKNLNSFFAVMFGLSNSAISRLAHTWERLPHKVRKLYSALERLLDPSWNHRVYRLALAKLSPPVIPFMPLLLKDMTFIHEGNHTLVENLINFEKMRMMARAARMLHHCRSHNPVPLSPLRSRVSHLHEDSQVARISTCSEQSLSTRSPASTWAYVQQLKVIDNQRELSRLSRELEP
Rap guanine nucleotide exchange factor 4 (Homo sapiens), sequence (Q8WZA2 whole entry, looked up): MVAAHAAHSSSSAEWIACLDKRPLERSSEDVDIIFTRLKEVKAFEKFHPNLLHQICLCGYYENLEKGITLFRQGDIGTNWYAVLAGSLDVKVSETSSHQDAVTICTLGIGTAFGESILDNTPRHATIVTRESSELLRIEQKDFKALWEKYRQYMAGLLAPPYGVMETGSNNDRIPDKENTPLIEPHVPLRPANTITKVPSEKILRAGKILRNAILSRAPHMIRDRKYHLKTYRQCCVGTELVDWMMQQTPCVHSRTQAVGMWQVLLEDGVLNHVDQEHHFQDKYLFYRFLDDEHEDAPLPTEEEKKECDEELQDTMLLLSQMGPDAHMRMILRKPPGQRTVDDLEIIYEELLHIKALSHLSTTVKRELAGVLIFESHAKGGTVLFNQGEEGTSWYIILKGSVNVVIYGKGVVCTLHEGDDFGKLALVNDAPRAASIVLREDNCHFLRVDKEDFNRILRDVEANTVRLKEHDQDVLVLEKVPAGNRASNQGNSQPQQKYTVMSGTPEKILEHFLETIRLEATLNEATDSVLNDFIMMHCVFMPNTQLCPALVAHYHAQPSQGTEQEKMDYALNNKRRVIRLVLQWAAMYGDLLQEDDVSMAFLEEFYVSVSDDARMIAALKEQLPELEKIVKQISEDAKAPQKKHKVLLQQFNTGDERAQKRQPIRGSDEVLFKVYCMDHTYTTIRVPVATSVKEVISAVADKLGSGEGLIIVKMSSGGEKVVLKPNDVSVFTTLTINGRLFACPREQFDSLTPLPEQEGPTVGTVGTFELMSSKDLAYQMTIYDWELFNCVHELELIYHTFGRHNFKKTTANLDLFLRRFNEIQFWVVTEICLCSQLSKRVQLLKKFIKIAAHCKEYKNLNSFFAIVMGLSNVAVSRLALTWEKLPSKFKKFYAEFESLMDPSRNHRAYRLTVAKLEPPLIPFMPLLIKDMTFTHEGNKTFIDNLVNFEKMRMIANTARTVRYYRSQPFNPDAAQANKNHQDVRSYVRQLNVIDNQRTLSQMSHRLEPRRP
Nuclear receptor subfamily 1 group I member 3 (Homo sapiens), sequence (Q14994 whole entry, looked up): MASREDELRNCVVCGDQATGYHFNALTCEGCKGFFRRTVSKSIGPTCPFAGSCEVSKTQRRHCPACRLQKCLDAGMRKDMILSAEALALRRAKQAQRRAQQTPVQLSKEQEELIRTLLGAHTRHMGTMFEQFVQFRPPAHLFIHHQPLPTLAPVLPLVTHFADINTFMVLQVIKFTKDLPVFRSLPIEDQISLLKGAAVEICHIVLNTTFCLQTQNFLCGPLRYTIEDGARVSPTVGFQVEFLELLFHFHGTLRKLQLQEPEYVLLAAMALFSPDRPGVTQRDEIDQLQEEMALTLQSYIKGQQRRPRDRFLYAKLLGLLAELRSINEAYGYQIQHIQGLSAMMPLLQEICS
N-terminal Xaa-Pro-Lys N-methyltransferase 1 (Homo sapiens), sequence (Q9BV86 whole entry, looked up): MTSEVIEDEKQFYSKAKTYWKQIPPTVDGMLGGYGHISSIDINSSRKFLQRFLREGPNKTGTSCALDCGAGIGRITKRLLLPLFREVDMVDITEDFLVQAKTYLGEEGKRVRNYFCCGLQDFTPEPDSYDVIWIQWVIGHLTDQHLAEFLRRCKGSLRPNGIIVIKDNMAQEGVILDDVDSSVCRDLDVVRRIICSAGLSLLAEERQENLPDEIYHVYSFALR
Papain (Carica papaya), sequence (P00784 whole entry, looked up): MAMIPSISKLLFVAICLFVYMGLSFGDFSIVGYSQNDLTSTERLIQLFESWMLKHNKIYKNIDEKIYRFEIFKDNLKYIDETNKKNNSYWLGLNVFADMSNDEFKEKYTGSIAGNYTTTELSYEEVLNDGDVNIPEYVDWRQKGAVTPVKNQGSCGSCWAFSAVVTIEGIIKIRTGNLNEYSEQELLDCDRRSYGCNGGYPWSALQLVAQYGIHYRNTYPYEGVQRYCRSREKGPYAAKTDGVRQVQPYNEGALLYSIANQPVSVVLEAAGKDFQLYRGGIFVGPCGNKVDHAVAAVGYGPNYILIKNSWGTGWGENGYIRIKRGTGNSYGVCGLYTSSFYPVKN

With `O=C(O)c1ccc(NC2OC[C@@H](O)[C@H](O)[C@H]2O)cc1` (stereo partly specified) the outcome [1] was “inactive”.

In the case of `CCN(CC)CCOCCOC(=O)C(CC)(CC)c1ccccc1`, the Potency [2] is reported as 3.01 µM (active).

For `O=C1CCC(c2ccccc2)(C2CCN(Cc3ccccc3)CC2)C(=O)N1` (stereo unspecified), the outcome [1] was “inactive”.

For `NC(=O)c1ccc[n+]([C@@H]2O[C@H](COP(=O)([O-])OP(=O)(O)OC[C@H]3O[C@@H](n4cnc5c(N)ncnc54)[C@H](O)[C@@H]3O)[C@@H](O)[C@H]2O)c1`, the outcome [1] was “inactive”.

With `CC(=O)Oc1cccc2c1C(=O)c1c(OC(C)=O)cc(C(=O)O)cc1C2=O` the outcome [1] was “inactive”, the outcome [3] was “inactive” and the Potency [4] was “inactive”. The Potency [5] was “inactive” and the Potency [6] was “inactive”.

For `O=C(O)CCC/C=C\C[C@@H]1[C@@H](/C=C/[C@@H](O)COc2cccc(Cl)c2)[C@H](O)C[C@@H]1O`, the activity change, negative = inhibition [1] was -16.6% [at 3.88 µM].

For `COc1cc(C)c(/C=C/C(C)=C/C=C/C(C)=C/C(=O)O)c(C)c1C`, the outcome [1] was “inactive”, the outcome [7] was “inactive” and the Potency [6] was 18.6 µM (active).

With `Oc1ccc(/C=C/c2cc(O)cc(O)c2)cc1` the outcome [1] was “inactive”, the outcome (Papain (Carica papaya)) was “inactive” and the Potency [5] was 9.34 µM (active). The Potency [6] was 18.8 µM (active) and 11.8 µM (active), the outcome [8] was “inactive” and the outcome [9] was “inactive”. The outcome [10] was “inactive”, the outcome [11] was “inactive” and the outcome [12] was “inactive”. For the same compound, the outcome [13] was “inactive”, the outcome [14] was “inactive” and the outcome [15] was “inactive”. The Potency [16] was 31.6 µM (active).

In the case of `C[C@@](Cc1ccc(O)c(O)c1)(NN)C(=O)O`, the Potency [2] is reported as “inactive”.

In the case of `O=C(O)CCC(=O)c1ccc(-c2ccccc2)cc1`, the outcome [3] is reported as “inactive”, the Potency [4] is reported as “inactive” and the Potency [5] is reported as “inactive”. The Potency [6] was “inactive”.

In the case of `CC(CC=O)CCCC(C)(C)O` (stereo unspecified), the Potency [2] is reported as “inactive”.

For `COc1ccc2nc(NC(=O)Nc3ccccc3)sc2c1`, the outcome [1] was “inactive”, the outcome [3] was “inactive” and the Potency [2] was “inactive”. For the same compound, the Potency [4] was 13.8 µM (active).
